The text below walks through data of PubChem BioAssay (NCI).

Test systems include BT-549 breast; MDA-MB-435 melanoma; SW-620 colon; MCF7 breast; HCT-116 colon; HCC-2998 colon; KM12 colon.
Common to all, as to assay: NCI-60 one-dose screen, 48 h (100 = growth as untreated, 0 = no growth, -100 = all killed)

Structures are written as SMILES. “And” between values parts separate entries of the source, which are not always exact repeats. Equal entries are not always repeated. The panel holds about 83,000 compounds, 20% with a hit somewhere; the sample as a whole holds those more often.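 Each cell line was grown in a 96-well plate and treated with one concentration of compound for 48 hours. Values below 10 were considered active.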 Unmarked numbers belong to inactive results. The source made the active and inactive calls. Starred links: 1 amine or outer side, 2 acyl side, 3 side chain; linkers in the order of their positions; H or OH if unused. Positions of bridges follow the written chain, without caps; N, C: chain ends. Non-standard residues stand in square brackets, D forms with d. Residues, ends and D or L forms follow the SMILES beside them. Chains are numbered I, II in the order given. Actinocin(9to1) = Cc1c2oc3c(C)ccc(C(=O)[*:1])c3nc-2c(C(=O)[*:2])c(N)c1=O; aThr = C[C@H](O)[C@H](N)C(=O)O; NMeV = CN[C@H](C(=O)O)C(C)C; Sar = CNCC(=O)O

As for `Cc1c2oc3c(C)ccc(C(=O)N[C@@H]4C(=O)N[C@H](C(C)C)C(=O)N5CCC[C@H]5C(=O)N(C)CC(=O)N(C)[C@@H](C(C)C)C(=O)O[C@H]4C)c3nc-2c(C(=O)N[C@@H]2C(=O)N[C@H](C(C)C)C(=O)N3CCC[C@H]3C(=O)N(C)CC(=O)N(C)[C@@H](C(C)C)C(=O)O[C@H]2C)c(N)c1=O` (I: [aThr][dV]P[Sar][NMeV] / II: [aThr][dV]P[Sar][NMeV]; ester I:1-I:C, II:1-II:C; linker I:N-II:N via Actinocin(9to1)), the growth is 27.5% in the test on BT-549 breast (0.0025 µM); -45.4% (active) with BT-549 breast (10 µM); 41.6% with MDA-MB-435 melanoma (0.0025 µM); -93.8% (active) in the test with MDA-MB-435 melanoma (10 µM); 32.8% in the test on SW-620 colon (0.0025 µM); -27.9% (active) in the test on SW-620 colon (10 µM). In addition, the growth is 12.2% in the test with MCF7 breast (0.0025 µM); -15.3% (active) in the test on MCF7 breast (10 µM); 16% in the test on HCT-116 colon (0.0025 µM); -29.5% (active) in the test with HCT-116 colon (10 µM); 15.2% in the test on HCC-2998 colon (0.0025 µM); 47.3% in the test with KM12 colon (0.0025 µM). Further, the growth in the test with KM12 colon (10 µM) was 0.211% (active).
`Cc1cnc(/C=N\NC(N)=S)c2cccc(N)c12`: the growth with MDA-MB-435 melanoma (10 µM) is 27.8%; in the test with SW-620 colon (10 µM), 35%; in the test on MCF7 breast (10 µM), 9.29% (active); in the test with HCT-116 colon (10 µM), 17.4%; with HCC-2998 colon (10 µM), -39.3% (active); in the test on KM12 colon (10 µM), 27.9%.
Consider `N#C/C(=C1C=C/C(=N\O)C(Cl)=C\1)c1ccccc1`, for which the growth was 110% in the test on BT-549 breast (10 µM); -43% (active) in the test with MDA-MB-435 melanoma (10 µM); 17.8% with SW-620 colon (10 µM); 14.8% with MCF7 breast (10 µM); 5.69% (active) with HCT-116 colon (10 µM); 89.7% in the test with HCC-2998 colon (10 µM). Moreover, the growth in the test on KM12 colon (10 µM) was 13.5%.
`S=c1[nH]nc(Cc2ccccc2)c(=S)[nH]1`: the growth in the test with BT-549 breast (10 µM) is 109%; in the test with MDA-MB-435 melanoma (10 µM), 106%; with SW-620 colon (10 µM) it was 109%; in the test on MCF7 breast (10 µM), 96.5%; with HCT-116 colon (10 µM) it was 100%; in the test on HCC-2998 colon (10 µM), 103%. Further, the growth in the test on KM12 colon (10 µM) is 93.2%.
Regarding `O=c1[nH]cc(F)c(=O)[nH]1`, the growth was 57.2% and 54.6% with BT-549 breast (10 µM); 37.8% in the test with BT-549 breast (25 µM); 60.6% in the test on BT-549 breast (50 µM); 42.3% and 50.9% with MDA-MB-435 melanoma (10 µM); 36.6% in the test on MDA-MB-435 melanoma (25 µM); 42.2% in the test with MDA-MB-435 melanoma (50 µM). For the same molecule, the growth in the test with SW-620 colon (10 µM) was 60.1% and 77.8%; with SW-620 colon (25 µM) it was 50.1%; with SW-620 colon (50 µM) it was 43.4%; in the test with MCF7 breast (10 µM) it was 29.6% and 18.3%; in the test with MCF7 breast (25 µM) it was 11.5%; in the test with MCF7 breast (50 µM), 18.2%. In addition, the growth is 33.9% and 46.9% in the test with HCT-116 colon (10 µM); 17.8% in the test on HCT-116 colon (25 µM); 28.3% in the test on HCT-116 colon (50 µM); 18.9% in the test with HCC-2998 colon (10 µM); -17.8% (active) in the test with HCC-2998 colon (25 µM); 35.7% with HCC-2998 colon (50 µM). Moreover, the growth in the test on KM12 colon (10 µM) was 47% and 42.4%; in the test on KM12 colon (25 µM), 40.7%; with KM12 colon (50 µM) it was 32%.
With `Cc1cc(NCCCN(C)C)c2ccc3c(ccc4c(NCCCN(C)C)cc(C)nc43)c2n1`, the growth in the test with BT-549 breast (10 µM) was -91.4% (active); in the test on MDA-MB-435 melanoma (10 µM) it was -99.1% (active); with SW-620 colon (10 µM), -99.3% (active); in the test with MCF7 breast (10 µM), -89% (active); in the test with HCT-116 colon (10 µM), -15.4% (active); in the test on HCC-2998 colon (10 µM), -66.1% (active). Besides, the growth with KM12 colon (10 µM) was -97.6% (active).
Regarding `CN1CCN(c2ccc3nc(-c4ccc5nc(-c6ccc(O)cc6)[nH]c5c4)[nH]c3c2)CC1`, the growth in the test on BT-549 breast (10 µM) was 97.9%; in the test on MDA-MB-435 melanoma (10 µM), 52.5%; with SW-620 colon (10 µM), 87.1%; with MCF7 breast (10 µM), 34.5%; with HCT-116 colon (10 µM), 48.3%; with KM12 colon (10 µM), 106%.
As for `CCCCCCCCCCCCCCCCCN`, the growth with BT-549 breast (10 µM) is 106%; with MDA-MB-435 melanoma (10 µM), 99.5%; with SW-620 colon (10 µM), 97.1%; with MCF7 breast (10 µM), 100%; in the test with HCT-116 colon (10 µM) it was 102%; in the test on HCC-2998 colon (10 µM), 126%. In the test on KM12 colon (10 µM), the growth is 110%.
Take `CSc1ccc2c(c1)C(N1CCN(C)CC1)Cc1ccccc1S2` (configuration not stated): the growth was 63.1% in the test on BT-549 breast (10 µM); 7.17% (active) in the test with MDA-MB-435 melanoma (10 µM); 54.4% in the test with SW-620 colon (10 µM); 20.9% in the test on MCF7 breast (10 µM); 29.3% in the test with HCT-116 colon (10 µM); -39.2% (active) in the test with HCC-2998 colon (10 µM). In addition, the growth with KM12 colon (10 µM) was 21.4%.
On to `Nc1ccc2cc(Br)c3ccccc3c2c1`, for which the growth in the test with BT-549 breast (10 µM) was 68.9%; with MDA-MB-435 melanoma (10 µM), 66%; with MCF7 breast (10 µM) it was 35.1%; with HCT-116 colon (10 µM), 71.1%; in the test with HCC-2998 colon (10 µM), 47.7%; with KM12 colon (10 µM), 32.6%.
Take `COc1cc(C(C)(C)C)cc(OC)c1C(O)(c1c(OC)cc(C(C)(C)C)cc1OC)c1c(OC)cc(C(C)(C)C)cc1OC`: the growth was -58.9% (active) in the test with BT-549 breast (10 µM); -45.3% (active) with MDA-MB-435 melanoma (10 µM); -79.8% (active) in the test with SW-620 colon (10 µM); -88.6% (active) with MCF7 breast (10 µM); -100% (active) in the test on HCT-116 colon (10 µM); -91.9% (active) with HCC-2998 colon (10 µM). For the same molecule, the growth in the test on KM12 colon (10 µM) was -80.8% (active).
As to `BrC/C=C/C[P+](c1ccccc1)(c1ccccc1)c1ccccc1`, the growth in the test on BT-549 breast (10 µM) was 57.1%; with MDA-MB-435 melanoma (10 µM) it was 28.4%; with SW-620 colon (10 µM), 32.3%; in the test on MCF7 breast (10 µM), 20.3%; in the test on HCT-116 colon (10 µM), 14.8%; in the test on HCC-2998 colon (10 µM), 71.9%. The growth in the test on KM12 colon (10 µM) is 16.1%.
For the molecule `O=C(/C(=C/c1ccccc1)CBr)c1ccccc1`, the growth in the test on BT-549 breast (10 µM) was 112%; with MDA-MB-435 melanoma (10 µM) it was 64%; in the test on SW-620 colon (10 µM), 17.3%; with MCF7 breast (10 µM), 42.9%; in the test with HCT-116 colon (10 µM), 35.8%; with HCC-2998 colon (10 µM), 108%. Also, the growth in the test with KM12 colon (10 µM) was 88.5%.
Turning to `Cc1ccc2nc(N/N=C/c3ccc(C)s3)cc(C)c2c1`, in the test with MCF7 breast (100 µM), the growth is -94% (active) and -100% (active).
On the same count and under the same terms, with `COc1ccc2c(C)cc(N/N=C/c3sccc3C)nc2c1` the figure was -73.1% (active) and -100% (active).
`CN(C)CCC(=O)c1c[nH]c2ccccc12`: the growth is 121% in the test on BT-549 breast (10 µM); 107% in the test with MDA-MB-435 melanoma (10 µM); 111% in the test on SW-620 colon (10 µM); 93.2% in the test with MCF7 breast (10 µM); 103% in the test on HCT-116 colon (10 µM); 115% in the test on HCC-2998 colon (10 µM). The growth in the test on KM12 colon (10 µM) was 102%.
